Bioassay records from PubChem BioAssay.
ROC1-CUL1 inh: blocks human RBX1-Cullin-1 di-ubiquitin formation; 0.6% of 140,000 active; P62877+Q13616; inhibition, % at 10 µM; in vitro K48 di-Ub FRET, acceptor:donor ratio, 45 min; in the data active = inhibition above about 25%
Target sequence (P62877 whole entry, looked up): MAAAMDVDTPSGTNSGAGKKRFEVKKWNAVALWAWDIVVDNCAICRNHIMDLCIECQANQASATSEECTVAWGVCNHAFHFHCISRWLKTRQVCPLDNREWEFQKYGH
Target sequence (Q13616 whole entry, looked up): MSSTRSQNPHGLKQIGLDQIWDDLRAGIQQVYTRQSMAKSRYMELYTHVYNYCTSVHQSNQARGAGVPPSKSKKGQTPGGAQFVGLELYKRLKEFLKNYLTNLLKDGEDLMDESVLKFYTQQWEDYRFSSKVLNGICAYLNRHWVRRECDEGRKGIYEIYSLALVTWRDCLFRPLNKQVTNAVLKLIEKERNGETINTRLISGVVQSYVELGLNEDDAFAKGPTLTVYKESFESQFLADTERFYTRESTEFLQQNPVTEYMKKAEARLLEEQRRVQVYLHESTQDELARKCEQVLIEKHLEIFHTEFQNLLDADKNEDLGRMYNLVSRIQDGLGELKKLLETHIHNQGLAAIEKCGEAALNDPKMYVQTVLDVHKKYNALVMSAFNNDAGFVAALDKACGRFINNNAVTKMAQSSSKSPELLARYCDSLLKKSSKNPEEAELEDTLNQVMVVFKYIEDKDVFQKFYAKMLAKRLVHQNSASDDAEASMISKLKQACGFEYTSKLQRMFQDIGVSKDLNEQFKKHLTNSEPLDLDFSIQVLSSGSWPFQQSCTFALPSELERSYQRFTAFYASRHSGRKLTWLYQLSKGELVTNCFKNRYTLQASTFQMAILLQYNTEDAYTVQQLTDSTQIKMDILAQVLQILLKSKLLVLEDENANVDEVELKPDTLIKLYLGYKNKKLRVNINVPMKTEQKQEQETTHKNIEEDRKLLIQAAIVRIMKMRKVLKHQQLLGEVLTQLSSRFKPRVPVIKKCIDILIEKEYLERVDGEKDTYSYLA
Large screens that a line does not name were inactive. The full list was thinned out, with hits kept by preference.

COc1ccc2c(c1)C(=O)Cc1ccccc1S2	none
CC1=C(c2ccccc2)C2(c3ccccc3)C3C=CC(C4CCC43)C2(C)C1=O (stereo not given)	none
Cc1ccc(C(=O)O)cc1-c1ccc(CC2=NC(=O)N(c3ccc(Cl)cc3)C2=O)o1	ROC1-CUL1 inh 50
C=CCn1c(CNc2cccc(Cl)c2C)n[nH]c1=S	none
CC1(Nc2ccccc2)C(=O)c2ccccc2C1=O	none
OCCN1c2ccccc2CCc2ccccc21	none
C=CCN1C(=O)/C(=C\c2ccc(N(C)C)cc2)N=C1SCC(=O)Nc1ccccc1	none
O=c1/c(=C\c2cc(Cl)ccc2O)sc2n1C(c1ccccc1)C1=C(N=2)c2ccccc2CC1 (stereo not given)	none
COc1ccc(-c2nn(-c3ccccc3)cc2C(=O)OCC(=O)c2ccc(Cl)cc2)cc1	none
COc1ccc(NC(=O)c2cc3n(n2)C(C(F)(F)F)CC(c2ccc(Br)cc2)N3)c(OC)c1 (stereo not given)	none
O=C(Cc1ccc2c(c1)OCO2)c1cc2c(cc1Br)OCO2	none
Cc1ccccc1COc1ccc(Cl)cc1/C=C1\C(=O)NN(c2ccccc2)C1=O	none
CN1C(=O)C(=O)C2c3ccccc3C(=O)c3c(Cl)cc(Cl)c1c32 (stereo not given)	ROC1-CUL1 inh 33
O=C1C(=O)N(c2ccccc2)[C@](C(=O)Nc2ccccc2)(c2ccccc2)C1C(=Nc1ccccc1)c1ccccc1 (stereo not given in full)	none
Cc1ccc2c(c1)Sc1ccccc1CC2N1CCN(C)CC1 (stereo not given)	none
O=C(CNS(=O)(=O)c1cc(Cl)ccc1Cl)N1CCN(c2ccccc2F)CC1	none
Clc1cccc(-c2nnc(-c3cccc(Cl)c3)o2)c1	none
O=C(CSc1nc2ccccc2c(=O)[nH]1)c1ccc(Cl)cc1	none
O=[N+]([O-])c1ccc(S(=O)(=O)c2cccc(C(F)(F)F)c2)nc1	none
C=CCSc1nc2ccccc2c(=O)[nH]1	none
O=C(Nc1ccc(Cl)cc1)C1=NN=CC1	none
CCc1ccc(-n2nnc(C(=O)N3CCCc4ccccc43)c2C)cc1	none
Clc1ccc(OC/C=C/CN2CCOCC2)cc1	none
COCCN(C)C(=O)CC1(c2ccccc2)CC(=O)N(CCCOc2cccnc2)C1=O (stereo not given)	none
CCSc1nnc(NC(=O)/C=C/c2ccco2)s1	none
O=C(CSc1n[nH]c(-c2ccccc2)n1)c1ccc(O)c(O)c1	ROC1-CUL1 inh 27
COc1ccc(NC(=O)C(Cc2ccc3c(c2)OCO3)=NC(=O)c2ccc(OC)cc2)cc1	none
CC1=CC(=Cc2c(O)n(-c3cccc(Cl)c3Cl)c(=S)[nH]c2=O)C(C)=N1	ROC1-CUL1 inh 93
O=C1NC(=S)N(c2ccc(Cl)cc2)C(=O)/C1=C/c1cccn1-c1cccc(C(=O)O)c1	ROC1-CUL1 inh 25
COc1cc(/C=C2/C(=O)NN(c3ccccc3)C2=O)cc(OC)c1O	none
CN1C(=O)C(=NCCc2ccccc2)C2c3ccccc3C(=O)c3cccc1c32 (stereo not given)	ROC1-CUL1 inh 36
CCOc1cc(/C=C2\C(=O)NN(c3cccc(Cl)c3)C2=O)c(Br)c(Br)c1O	ROC1-CUL1 inh 62
O=C(O)COc1ccc(/C=C2/SC(=O)N(Cc3ccc(F)cc3)C2=O)cc1Br	none
CN(C)C(=O)CC1Sc2ccccc2NC1=O (stereo not given)	none
COC1=CC(=Cc2c(N)n3nc(-c4ccccc4Cl)sc3nc2=O)C=CC1=O	ROC1-CUL1 inh 60
CC(=O)NS(=O)(=O)c1ccc(-c2ccc(/C=C3/C(=O)NN(c4cccc(C)c4)C3=O)o2)cc1	none
CCC1CCc2nc3sc(C(=O)Nc4ccc(C)cc4Br)c(N)c3cc2C1 (stereo not given)	none
CC1(C)NC(=O)c2ccccc2O1	none
O=S(=O)(O)SCCN1CCc2ccccc21	ROC1-CUL1 inh 28
Cc1cc(CC2=NC(=O)N(c3ccc(Cl)cc3)C2=O)c(C)n1-c1ccc(S(N)(=O)=O)cc1	none
COc1cc(/C=C2\C(=O)NN(c3ccccc3)C2=O)cc(Br)c1OCc1ccc(C)cc1	none
N#CC1=c2s/c(=C\c3ccccc3C(F)(F)F)c(=O)n2C(=N)C(C#N)C1c1ccccc1C(F)(F)F (stereo not given)	none
Nc1sccc1C(=O)c1ccccc1	none
O=C(NC(=S)Nc1ccc(N2CCN(C(=O)c3ccccc3)CC2)cc1)c1ccco1	none
O=c1/c(=C/c2ccc(N3CCOCC3)o2)sc2n1C(c1ccc(F)cc1)C1=C(N=2)c2ccccc2CC1 (stereo not given)	none
Cc1cc(C(=O)Nc2ccc3oc(-c4cccc(Cl)c4)nc3c2)ccc1[N+](=O)[O-]	none
Cc1oc2cc(OC(C)C)ccc2c(=O)c1Oc1ccccc1F	none
NC(=O)c1c(NC(=O)c2cc(-c3ccccc3)nc3ccccc23)sc2c1CCCCCC2	none
CNCc1ccc(OCc2ccc(Cl)cc2Cl)cc1	none
CC1CC(=O)NC(=S)N1c1ccccc1 (stereo not given)	none
COc1ccc(/C=c2/sc3n(c2=O)C(c2cccc(F)c2)C2=C(N=3)c3ccccc3CC2)cc1OC (stereo not given)	none
CCCCC(=O)Oc1ccccc1OC	none
CC(=C1C(=O)c2ccccc2C1=O)N1c2ccccc2N=C2CC(C)(C)CC(=O)C2C1c1ccccn1 (stereo not given)	none
Cc1ccc(C(=O)c2coc3c2cc(O)c2ccccc23)cc1	none
CCOc1cc(CNc2ccc(N3CCCC3)cc2)cc(Cl)c1OC	ROC1-CUL1 inh 63
Cc1ccc(NC(=O)/C=C/c2ccc(C)o2)c(Br)c1	ROC1-CUL1 inh 63
CSCCc1n[nH]c2c1CN(S(=O)(=O)c1cn(C)c(C)n1)CC2	none
CC(C)c1cc(N)cc(C(=O)O)c1O	none
C=CCOc1ccc(/C=C2\SC(=Nc3ccccc3)NC2=O)cc1OCC	none
Cc1ccccc1NC(=O)CN1C(=O)S/C(=C\c2ccc(-c3cc(C(=O)O)ccc3C)o2)C1=O	none
Nc1nc(N2CCC3(CC2)c2ccccc2[C@@H](N2CCOCC2)[C@@H]3O)ncc1F	none
N#Cc1ccccc1COc1ccc(/C=C2/SC(=Nc3cccc(C(=O)O)c3)NC2=O)cc1	ROC1-CUL1 inh 89
COc1ccc(S(=O)(=O)Nc2ccc(-c3cn4c(C)csc4n3)cc2)cc1	none
CCOc1ccc(N(C(C)=O)C2=NC(=O)/C(=C/c3ccccc3O)S2)cc1	none
CC(=O)CSc1nc2scc(-c3ccc(C)o3)c2c(=O)n1-c1ccccc1	none
CC(OC1CC(=O)CC2C(=O)c3c(O)ccc(O)c3C(=O)C12)c1ccc2ccccc2c1 (stereo not given)	ROC1-CUL1 inh 97
CCn1c(O)c(C=C2C(C)=Nc3ccccc32)c(=O)[nH]c1=S	none
COc1ccc(CNCc2ccc(C)o2)c(OCC(O)CN2CCCC2)c1 (stereo not given)	none
COc1cc(/C=C2/C(=O)NN(c3ccccc3)C2=O)ccc1OCC(=O)Nc1cccc(C)c1	none
Nc1c(C(=O)Nc2ccccc2F)sc2nc3c(cc12)CCCCC3	none
CC1=C(C#N)C(=O)N(CC(C)C)C(=O)/C1=C/c1ccc(-c2ccc(Cl)cc2)o1	none
FC(F)(F)c1cccc(-c2ccc(/C=N/n3c(-c4ccccc4)n[nH]c3=S)o2)c1	none
Cc1cccc(N2NC(=O)/C(=C/c3ccc(-c4ccc(S(N)(=O)=O)cc4)o3)C2=O)c1	ROC1-CUL1 inh 31.8
Cc1ccc(OCCOCCOc2ccc(Cl)cc2/C=C2\N=C(c3ccccc3)OC2=O)cc1	none
CC(=O)Nc1ccccc1C(=O)/C=C/c1ccccc1OCc1ccccc1	none
CCc1ccc(N=C2NC(=O)/C(=C/c3cc(C)n(-c4ccncc4)c3C)S2)cc1	none
Cc1ccc(N2NC(=O)/C(=C/c3ccc(-c4ccc(S(=O)(=O)Nc5nccs5)cc4)o3)C2=O)cc1Cl	ROC1-CUL1 inh 98.6
Cc1cc(N2CCOCC2)c2c(N)c(Br)cc(C)c2n1	none
COc1cc(/C=C2/C(=O)NN(c3ccc(C)cc3)C2=O)cc(Cl)c1OC	none
COc1cc(Cl)c(C)cc1NC(=O)CSc1ncc(S(=O)(=O)c2ccc(C(C)(C)C)cc2)c(=O)[nH]1	ROC1-CUL1 inh 53
